Screens as filed in PubChem BioAssay.
This excerpt belongs to a sample that is enriched for hits.
ARNT-TACC3 inh = disruptors of human ARNT/TACC3 interaction | Q9Y6A5 | AlphaScreen His-ARNT PAS-B/GST-TACC3 binding, luminescence; TACC3 fragment carries E629A point mutation | inhibition, % at 9.99 µM | 390,000 tested, 0.66% active | AID 623870;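 active = mean inhibition of replicates at least 50% and at least half of replicates each reaching 50%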;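 also: 0% = complete ARNT plus TACC3 wells and 100% = ARNT alone without TACC3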
CendR NRP1 mod = NRP-1/CendR interaction modulation | inhibition, % at 25 µM | AID 602438 | FAM-RPARPAR peptide binding to NRP-1, fluorescence polarization | 360,000 tested, 0.85% active;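 active = inhibition or corrected inhibition above about 18%, plus a signal ratio from 0.5 to 1.5, limit read from the data, passing the limit was not always enough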
ALR inh = inhibitors of human sulfhydryl oxidase ALR. P55789. purified ALR, DTT oxidation, H2O2 HRP-luminol luminescence. inhibition, % (concentration not given with the values). 290,000 tested, 3.8% active. AID 485317;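 active = mean replicate inhibition above about 79%, with every replicate also reaching it, limit read from the data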
ERp5 inh = ERp5 (human) disulfide isomerase inhibition; ERp5 insulin aggregation, absorbance 650 nm, 90 min; inhibition, % at 9.99 µM; 350,000 tested, 0.05% active; AID 651711;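 active = mean replicate inhibition above about 25%, with every replicate also reaching it, limit read from the data, passing the limit was not always enough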
PDI turbidity = PDI (human) enzyme inhibition | P07237 | AID 588391 | 350,000 tested, 0.052% active | inhibition, % at 10 µM | PDI insulin aggregation turbidity, A650, 90 min;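 active = mean inhibition across replicates of 30% or more, whatever share of single replicates reach that level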
Target sequence (P07237 whole entry, looked up): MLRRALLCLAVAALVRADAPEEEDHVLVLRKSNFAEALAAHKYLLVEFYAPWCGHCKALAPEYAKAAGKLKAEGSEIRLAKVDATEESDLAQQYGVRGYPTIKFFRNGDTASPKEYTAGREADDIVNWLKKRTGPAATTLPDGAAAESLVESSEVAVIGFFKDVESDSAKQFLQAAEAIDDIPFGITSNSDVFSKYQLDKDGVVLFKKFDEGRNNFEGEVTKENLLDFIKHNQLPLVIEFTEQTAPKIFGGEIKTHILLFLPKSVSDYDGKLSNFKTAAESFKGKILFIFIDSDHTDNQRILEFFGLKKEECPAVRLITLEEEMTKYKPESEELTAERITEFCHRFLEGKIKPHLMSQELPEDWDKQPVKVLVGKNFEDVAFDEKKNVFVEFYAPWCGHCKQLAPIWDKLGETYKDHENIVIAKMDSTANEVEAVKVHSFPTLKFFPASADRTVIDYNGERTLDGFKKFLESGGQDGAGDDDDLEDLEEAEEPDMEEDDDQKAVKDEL
PglD inh = inhibitors of Campylobacter jejuni PglD acetyltransferase | purified PglD enzyme, DTNB colorimetric CoA detection | inhibition, % at 12.5 µM | 360,000 tested, 0.098% active | AID 602405; in the data active = inhibition above about 16%, passing the limit was not always enough
* marks the source's active call; other numbers are inactive results; . = not tested or not shown; + = active, no number; ! = a repeat was not active.

SMILES	ARNT-TACC3 inh	CendR NRP1 mod	ALR inh	ERp5 inh	PDI turbidity	PglD inh
Cc1cc(C)n(-c2ccc(C(=O)Nc3nnc(C4CC4)s3)cc2)n1	-3	26*	-6	.	-2	-2
C[C@@H]1CN([C@H](C)CO)S(=O)(=O)c2ccc(/C=C/c3ccccc3)cc2O[C@H]1CN(C)C(=O)Nc1cc(F)ccc1F	15	.	.	-2	.	0
CCCN1C[C@H](C)[C@@H](OC)CN(C)C(=O)c2cc(NC(=O)NC3CCCCC3)ccc2OC[C@@H]1C	8	.	.	-1	.	0
O=C(NCCN1CCNCC1)c1ccccc1O	.	-4	3	-1	1	-7
COc1cc(C2CC(=O)NC(SCC(=O)Nc3ccccc3C)=C2C#N)ccc1O (centres undefined)	68*	-3	18	.	15	0
C/C=C/c1ccc([C@H]2[C@@H](CO)N(C(=O)NCCC)[C@H]2CNC(=O)C2CC2)cc1	2	.	.	.	.	-2
Cc1ccc(CN2CCSc3ccc(C(=O)NCc4ccccn4)cc32)cc1	-3	4	98*	1	1	-1
COc1ccc(C(=O)Nc2nnc(C3=COCCO3)o2)cc1OC	37*	9	-4	-8	0	9
Cc1cccc(NC2=C(NCCO)C(=O)c3ccccc3C2=O)c1	39*	-3	99*	-7	2	-1
N#CC1=C(N2CCOCC2)/C(=C\c2ccccc2)CC1	2	-11	93*	-1	3	.
COc1ccc(OC)c(S(=O)(=O)NNC(=S)Nc2ccc3c(c2)OCO3)c1	9	1	94*	5	5	-2
COc1ccccc1C(=O)C1CCCN(C(=O)CSc2ccccn2)C1 (centres undefined)	-2	-1	.	3	4	-2
Cc1noc(C)c1NC(=O)Nc1cccc2c1O[C@H](CN(C)CC1CCCCC1)[C@H](C)CN([C@H](C)CO)C2=O	-4	.	.	-6	.	18*
CC(C)c1ccc(/C=C2\C(=N)N3N=C(CC(=O)N4CCCCC4)SC3=NC2=O)cc1	-6	-68	96*	-5	4	-6
O=C(c1ncn(Cc2ccccc2)c1C(=O)N1CCc2ccccc2C1)N1CCc2ccccc2C1	19	30*	0	-7	-3	5
O=C(Oc1ccccc1C(=O)Nc1ccccc1)c1ccc(Br)c([N+](=O)[O-])c1	-13	19	97*	4	9	.
Clc1ccc2nc(N3CCCCC3)[nH]c2c1	-5	-5	98*	.	-1	2
Nc1cc(-c2ccccc2)nn1Cc1ccc(Cl)cc1	-2	-8	3	.	0	.
CN(C)c1ccc(C=C2C(=O)OC(C)(C(C)(C)C)OC2=O)cc1 (centres undefined)	+	-25	10	.	-3	.
Cc1cccn2cc(-c3cccc(S(=O)(=O)N4CC(C)OC(C)C4)c3)nc12 (centres undefined)	26	-7	97*	-9	6	2
CCc1ccc(OCC(=O)NC(=S)Nc2ccc(C)cc2C)c(Br)c1	-4	-18	-3	.	-5	3
COc1ccccc1-c1ccc2c(c1)[C@@H]1[C@@H](CCN1C(=O)c1ccncc1)[C@@H](CO)N2	.	.	.	5	.	.
Cc1ccc(NC(=O)CSc2ncnc3ccccc23)cc1S(=O)(=O)N1CCCCC1	-1	-2	59	.	7	.
COc1cc(NC(=O)c2cc([N+](=O)[O-])ccc2NC(=O)CNCc2ccccn2)cc(OC)c1	38*	-19	.	1	-3	0
CCc1n[nH]c(=S)n1/N=C/c1cccc2ccccc12	9	5	2	-1	-4	3
SMILES	ARNT-TACC3 inh	CendR NRP1 mod	ALR inh	ERp5 inh	PDI turbidity	PglD inh
CCOC(=O)c1c(NC(C)=O)sc2c(OC)cccc12	-3	6	.	.	-4	-5
CCOC(=O)/C(=C\C=C1/Sc2cc(OCC)c(OCC)cc2N1CC)C(C)=O	51*	121	93*	.	4	0
COc1ccc(NC(=O)CSc2nnc(-c3ccco3)c(-c3ccco3)n2)cc1OC	.	10	90*	8	-4	-7
O=C(CSc1n[nH]c(-c2ccncc2)n1)c1ccccc1	-3	-2	26	.	-1	-2
S=C(Nc1cccc2ccccc12)NN1CCOCC1	-9	25*	21	.	4	-5
O=C(C[C@H]1C[C@@H]2c3cc(NC(=O)CC4CC4)ccc3O[C@@H]2[C@@H](CO)O1)NCc1cccc(F)c1	+	.	.	-29	.	4
N#Cc1c(SCC(=O)Nc2ccccc2C(F)(F)F)sc2c(O)cc(=O)[nH]c12	-2	-24	16	1	2	.
N#C[C@H]1[C@H](c2ccccc2)[C@@H](CO)N1C(=O)Cc1ccccc1	-8	.	.	0	.	-1
Cc1ccc(S(=O)(=O)Nc2ccc3c(c2)C(=O)N([C@H](C)CO)C[C@H](C)[C@@H](CN(C)S(=O)(=O)c2ccc(F)cc2)O3)cc1	.	.	.	-4	.	.
O=C(/C=C/c1ccc(-c2ccccc2[N+](=O)[O-])o1)c1ccco1	11	28*	-27	4	-3	.
COCCNC(=O)c1onc(CSc2ccc(C(C)C)cc2)c1C(=O)O	-9	9	89*	6	6	1
C/C(CCC(=O)O)=N/Nc1ccc([N+](=O)[O-])cc1[N+](=O)[O-]	.	-5	-2	0	-2	-6
CO[C@@H]1CN(C)C(=O)c2ccc(NC(C)=O)cc2OC[C@@H](C)N(C(=O)c2cccnc2)C[C@H]1C	2	.	.	-1	.	-2
COc1ccc(C2SCC(=O)N2Cc2ccccc2)cc1 (centres undefined)	-3	10	81*	0	3	3
Cc1ccc(NC2=C(N3CCOCC3)C(=O)c3ccccc3C2=O)cc1	62*	8	8	.	-1	1
CO[C@@H]1CN(C)C(=O)c2cc(NC(=O)Nc3cccc(F)c3)ccc2OC[C@@H](C)NC[C@@H]1C	24	.	.	-2	.	2
CCOc1cc(CNCC(O)c2ccccc2)cc(Cl)c1OC (centres undefined)	.	-6	99*	6	3	-4
O=[N+]([O-])c1ccc(O)c(/C=N/n2cnc3ccccc32)c1	-4	-11	-3	-8	-3	-14
CC(C)Cn1c(N)c(C(=O)CCl)c(=O)n(C)c1=O	-3	5	98*	6	0	-4
CC(C)CCNC(=S)Nc1ccccn1	-20	9	91*	.	-4	11
CCN(CC)c1ccc(N=Cc2ccccc2[N+](=O)[O-])cc1	41	-13	87*	4	-1	1
